# PMC5700166
# Positions count from the first letter of the chain named.
# Legend:
# Assay in all cases: protein-binding microarray (PBM); PBM: ~300 nM protein, 6 mM HEPES pH 7.8, 80 mM KCl, 0.5 mM EDTA, 0.5 mM EGTA, 6% glycerol, 35 ng/ul poly-dIdC, 1% milk, 1 h, room temperature; Ap Aiptasia and Nv Nematostella (sea anemones) / Co Capsaspora / Aq Amphimedon (sponge) / Dm Drosophila / Hu human; RHD is the Rel homology domain; high values mean tight binding
# Details in all cases: dsDNA, one strand shown
# GST-Ap-NF-kB RHD = target: T1, GST-Ap-NF-kB RHD (Exaiptasia pallida (Aiptasia), UniProt A0A913YAJ5 2-422)
# T1 sequence: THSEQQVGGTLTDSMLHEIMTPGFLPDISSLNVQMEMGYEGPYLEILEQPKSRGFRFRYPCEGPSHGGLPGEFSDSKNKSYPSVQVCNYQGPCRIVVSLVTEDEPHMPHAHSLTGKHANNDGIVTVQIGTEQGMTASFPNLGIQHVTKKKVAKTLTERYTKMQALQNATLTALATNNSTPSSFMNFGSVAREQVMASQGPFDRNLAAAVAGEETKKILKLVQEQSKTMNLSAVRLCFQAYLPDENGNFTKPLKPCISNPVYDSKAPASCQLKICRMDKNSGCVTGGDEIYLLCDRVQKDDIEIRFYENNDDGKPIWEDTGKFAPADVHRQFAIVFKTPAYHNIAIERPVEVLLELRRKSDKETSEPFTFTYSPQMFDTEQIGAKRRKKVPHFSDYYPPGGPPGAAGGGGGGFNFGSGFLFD
# [1] = target: T2, GST-Nv-NF-kB (Cys allele) (Nematostella vectensis, UniProt E5G601 2-411)
# T2 sequence: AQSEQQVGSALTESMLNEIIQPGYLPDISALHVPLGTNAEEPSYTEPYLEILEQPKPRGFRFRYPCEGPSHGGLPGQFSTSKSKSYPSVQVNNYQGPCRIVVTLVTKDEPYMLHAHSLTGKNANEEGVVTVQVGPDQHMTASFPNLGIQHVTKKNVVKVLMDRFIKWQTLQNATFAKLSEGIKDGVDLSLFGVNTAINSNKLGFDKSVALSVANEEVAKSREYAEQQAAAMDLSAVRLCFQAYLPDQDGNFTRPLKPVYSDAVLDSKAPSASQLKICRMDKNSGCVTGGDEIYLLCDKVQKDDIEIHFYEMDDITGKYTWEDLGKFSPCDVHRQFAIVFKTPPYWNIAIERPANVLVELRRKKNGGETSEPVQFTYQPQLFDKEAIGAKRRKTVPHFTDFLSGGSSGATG
# [2] = target: T3, GST-Nv-NF-kB (Ser allele) (Nematostella vectensis, UniProt A7UNT2 2-411)
# T3 sequence: T2 sequence with Q21R, C66S, S207N, E215Q, V217A, E225K, A268E, D399E
# GST-Co-NF-kB = target: T4, GST-Co-NF-kB (Capsaspora owczarzaki, UniProt F1ARL5 200-546)
# T4 sequence: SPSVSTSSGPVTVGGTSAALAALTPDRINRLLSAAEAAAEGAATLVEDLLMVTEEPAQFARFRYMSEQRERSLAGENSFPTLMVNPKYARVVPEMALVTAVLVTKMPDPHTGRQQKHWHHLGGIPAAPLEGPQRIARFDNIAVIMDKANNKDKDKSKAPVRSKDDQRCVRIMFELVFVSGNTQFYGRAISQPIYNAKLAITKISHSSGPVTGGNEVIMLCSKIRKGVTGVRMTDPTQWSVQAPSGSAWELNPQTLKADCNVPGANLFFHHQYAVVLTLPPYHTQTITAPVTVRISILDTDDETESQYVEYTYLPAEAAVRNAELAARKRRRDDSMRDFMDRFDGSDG
# GST-Dm-Relish = target: T5, GST-Dm-Relish (Drosophila melanogaster, UniProt Q94527 99-473)
# T5 sequence: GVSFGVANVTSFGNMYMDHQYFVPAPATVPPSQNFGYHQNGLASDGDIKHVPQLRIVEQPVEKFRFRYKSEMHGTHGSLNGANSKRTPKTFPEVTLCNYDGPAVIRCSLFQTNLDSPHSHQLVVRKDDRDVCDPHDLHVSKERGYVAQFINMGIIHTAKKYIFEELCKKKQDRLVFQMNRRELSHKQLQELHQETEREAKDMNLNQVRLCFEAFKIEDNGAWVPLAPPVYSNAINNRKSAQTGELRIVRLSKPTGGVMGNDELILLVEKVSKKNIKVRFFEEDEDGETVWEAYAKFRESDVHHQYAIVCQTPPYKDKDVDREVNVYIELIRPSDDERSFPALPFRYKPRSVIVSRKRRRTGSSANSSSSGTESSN
# GST-Aq-NF-kB = target: T6, GST-Aq-NF-kB (Amphimedon queenslandica, UniProt A9Y5G7 2-389)
# T6 sequence: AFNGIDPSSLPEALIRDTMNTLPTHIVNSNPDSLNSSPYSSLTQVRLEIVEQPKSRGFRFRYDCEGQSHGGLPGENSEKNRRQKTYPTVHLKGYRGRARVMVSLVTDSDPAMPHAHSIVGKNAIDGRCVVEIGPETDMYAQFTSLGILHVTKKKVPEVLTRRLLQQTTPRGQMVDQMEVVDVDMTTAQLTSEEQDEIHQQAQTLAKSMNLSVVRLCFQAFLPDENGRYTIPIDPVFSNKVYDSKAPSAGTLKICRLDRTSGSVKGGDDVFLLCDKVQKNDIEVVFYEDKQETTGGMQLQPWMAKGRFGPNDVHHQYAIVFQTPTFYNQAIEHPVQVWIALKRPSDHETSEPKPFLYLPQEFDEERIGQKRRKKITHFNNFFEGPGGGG
# GST-Hu-p50 = GST-Hu-p50 (Homo sapiens, UniProt P19838 7-356)
# Chain of GST-Hu-p50 (P19838 7-356): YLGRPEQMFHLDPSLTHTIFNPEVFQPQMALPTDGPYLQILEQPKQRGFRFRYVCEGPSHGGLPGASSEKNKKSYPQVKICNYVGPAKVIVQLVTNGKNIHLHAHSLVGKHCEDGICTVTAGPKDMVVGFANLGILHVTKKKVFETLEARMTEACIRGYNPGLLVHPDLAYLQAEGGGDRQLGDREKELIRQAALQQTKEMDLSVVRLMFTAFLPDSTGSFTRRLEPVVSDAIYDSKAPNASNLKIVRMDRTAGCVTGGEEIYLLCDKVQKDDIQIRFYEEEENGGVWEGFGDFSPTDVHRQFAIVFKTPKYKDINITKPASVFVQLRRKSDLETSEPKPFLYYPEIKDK
Sequence,binding signal (GST-Ap-NF-kB RHD) [z-score],binding signal [1] [z-score],binding signal [2] [z-score],binding signal (GST-Co-NF-kB) [z-score],binding signal (GST-Dm-Relish) [z-score],binding signal (GST-Aq-NF-kB) [z-score],binding signal (GST-Hu-p50) [z-score]
CCGATTAACATCAAAGTATCCCCTGATGTTAATCGGGTCTTGATTCGCTTGACGCTGCTG,6.1,5.64,7.21,5.48,3.47,4.4,4.64
CCGATTAACATCAGCAATTTCCCTGATGTTAATCGGGTCTTGATTCGCTTGACGCTGCTG,3.13,4.55,5.81,3.47,1.78,3.79,3.52
CCGATTAACATCAGGGGATTCCATGATGTTAATCGGGTCTTGATTCGCTTGACGCTGCTG,9.19,9.04,9.49,3.19,10,6.89,6.77
CCGATTAACATCAGGAGTGTCCCTGATGTTAATCGGGTCTTGATTCGCTTGACGCTGCTG,2.12,2.48,1.44,1.05,1.23,4.83,1.29
CCGATTAACATCAGGGGAAATTATGATGTTAATCGGGTCTTGATTCGCTTGACGCTGCTG,8.88,10.5,12.1,9.24,6.62,7.99,6.95
CCGATTAACATCACCCGTTCCCCTGATGTTAATCGGGTCTTGATTCGCTTGACGCTGCTG,5.61,4.83,6.11,4.75,1.99,3.78,3.85
CCGATTAACATCAAGGGTATTCCTGATGTTAATCGGGTCTTGATTCGCTTGACGCTGCTG,5.29,5.81,4.65,1.17,7.04,5.86,4.55
CCGATTAACATCAGGGGGTGGTATGATGTTAATCGGGTCTTGATTCGCTTGACGCTGCTG,3.21,2.77,3.98,2.91,2.01,3.38,3.67
CCGATTAACATCAAGGGAAGTCCTGATGTTAATCGGGTCTTGATTCGCTTGACGCTGCTG,3.99,4.16,2.7,1.08,7.26,5.77,2.73
CCGATTAACATCAGGGGAAACGATGATGTTAATCGGGTCTTGATTCGCTTGACGCTGCTG,4.89,6.2,8.83,6.65,1.87,3.92,4.62
CCGATTAACATCAAAAAAATCCCTGATGTTAATCGGGTCTTGATTCGCTTGACGCTGCTG,6.44,7.72,6.74,2.41,8.77,7.45,5.87
CCGATTAACATCAACTCTCCCCCTGATGTTAATCGGGTCTTGATTCGCTTGACGCTGCTG,5.78,4.61,5.62,7.94,2.14,4.72,4.41
